Unmarked numbers belong to inactive results. Results filed as inconclusive are left out. A call without a number means that no potency is given here. Calls of active or inactive are those of the source. Unless noted, calls come from the whole dose curve; as a rule, active = well fitted curve in the direction sought with a large enough effect in the repeat runs; inconclusive = weak or mixed curves; inactive = no such curve, though single readings can be large; an effect the other way counts as inactive or inconclusive.
How the values were obtained:
[1] = qHTS assay to identify small molecule antagonists of the estrogen receptor alpha (ER-alpha) signaling pathway using the BG1 cell line in the presence of 0.1 nM 17-beta-estradiol - cell viability counter screen (AID 1259241); note: nearly all actives have a fitted effect of over 40% in size
Summary of the method: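 Estradiol-stimulated (0.1 nM) VM7Luc4E2 cells exposed to compounds 22 hr; viability measured by fluorescence of cleaved CellTiter-Fluor substrate after 30 min.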

[2] = qHTS assay to identify small molecule antagonists of the androgen receptor (AR) signaling pathway using the MDA cell line in the presence of 0.5 nM R1881 - cell viability counter screen (AID 1259242); note: nearly all actives have a fitted effect of over 45% in size
Summary of the method: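 Steps: plate MDA-kb2 cells, rest 5 hr at 37C without CO2; pin in compounds in DMSO; add R1881 to 0.5 nM final; incubate 16 hr; add CellTiter-Fluor, 30 min; read fluorescence.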

[3] = target: Estrogen receptor (Homo sapiens) (UniProt P03372); assay: qHTS assay to identify small molecule antagonists of the estrogen receptor alpha (ER-alpha) signaling pathway using the BG1 cell line in the presence of 0.1 nM 17-beta-estradiol (AID 1259244); note: nearly all actives have a fitted effect of over 50% in size; note: potency is the fitted concentration of half-maximal effect
Summary of the method: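 Antagonist mode: compounds in DMSO are pinned onto VM7Luc4E2 reporter cells, 0.1 nM final 17beta-estradiol is added, and after 22 h at 37C luciferase luminescence is measured with ONE-Glo.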

[4] = qHTS assay to identify small molecule phospholipidosis (PLD) inducers (AID 1259344; active = well fitted curve in the direction sought with a large enough effect; an effect the other way counts as inactive or inconclusive)
Summary of the method: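 Phospholipid accumulation was scored by imaging: fixed, Hoechst-counterstained HepG2 cells stained with LipidTOX Red after 24 h compound exposure at 37 C. Read-outs were pit count and pit intensity per well or per cell, with amiodarone and DMSO controls.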

[5] = qHTS assay to identify small molecule HDAC inhibitors (AID 1259364); note: potency is the fitted concentration of half-maximal effect;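 note: wild-type HCT-116 cells with endogenous class I/II HDAC activity; nearly all actives have a fitted effect of over 45% in size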
Summary of the method: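 Cells (HCT-116, wild type) are seeded at 1,500 per well, incubated overnight, treated with compound in DMSO for 2 hr, then developed with HDAC-Glo I/II reagent for 30 min at room temperature.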

[6] = qHTS assay to identify small molecule agonists of the sonic hedgehog signaling (Shh) pathway - cell viability counter screen (AID 1259366); note: nearly all actives have a fitted effect of over 50% in size
Summary of the method: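 Same-well cytotoxicity read. Gli1-Luc reporter 3T3 cells; compounds 24hr, 37C/5% CO2; CellTiter-Fluor fluorescence.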

[7] = qHTS assay to identify small molecule antagonists of the sonic hedgehog signaling (Shh) pathway - cell viability counter screen (AID 1259367); note: nearly all actives have a fitted effect of over 55% in size
Summary of the method: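 Viability was read by CellTiter-Fluor fluorescence in the same wells, reagent added 23 hr into compound treatment and incubated 1 hr at 37C. The 3T3 Gli1-Luc reporter cells (2,000/well) received conditioned medium after compound and ran 24 hr.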

[8] = qHTS assay to identify small molecule agonists of the sonic hedgehog signaling (Shh) pathway (AID 1259368; calls by dose curve;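 note: NIH/3T3-derived 3T3Gli1-Luc cells carrying a stable Gli1-driven firefly luciferase reporter; series mostly up to about 92 µM; nearly all actives have a fitted effect of over 15% in size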)
Summary of the method: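 Cells of a mouse NIH/3T3 clone stably expressing luciferase under the Gli1 transcriptional response element are exposed to test chemicals for 24 hr at 37 C. Pathway activation is detected as a rise in luminescence.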

[9] = qHTS assay to identify small molecule HDAC inhibitors - cell viability counter screen (AID 1259365); note: series mostly up to about 92 µM; nearly all actives have a fitted effect of over 50% in size
Summary of the method: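 After overnight seeding at 1,500 cells per well, wild-type HCT-116 cultures took up compounds in DMSO for 2hr at 37 C. Viable cell content came from luminescence with CellTiter-Glo.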

Sequence of Estrogen receptor (Homo sapiens) (P03372 whole entry, looked up): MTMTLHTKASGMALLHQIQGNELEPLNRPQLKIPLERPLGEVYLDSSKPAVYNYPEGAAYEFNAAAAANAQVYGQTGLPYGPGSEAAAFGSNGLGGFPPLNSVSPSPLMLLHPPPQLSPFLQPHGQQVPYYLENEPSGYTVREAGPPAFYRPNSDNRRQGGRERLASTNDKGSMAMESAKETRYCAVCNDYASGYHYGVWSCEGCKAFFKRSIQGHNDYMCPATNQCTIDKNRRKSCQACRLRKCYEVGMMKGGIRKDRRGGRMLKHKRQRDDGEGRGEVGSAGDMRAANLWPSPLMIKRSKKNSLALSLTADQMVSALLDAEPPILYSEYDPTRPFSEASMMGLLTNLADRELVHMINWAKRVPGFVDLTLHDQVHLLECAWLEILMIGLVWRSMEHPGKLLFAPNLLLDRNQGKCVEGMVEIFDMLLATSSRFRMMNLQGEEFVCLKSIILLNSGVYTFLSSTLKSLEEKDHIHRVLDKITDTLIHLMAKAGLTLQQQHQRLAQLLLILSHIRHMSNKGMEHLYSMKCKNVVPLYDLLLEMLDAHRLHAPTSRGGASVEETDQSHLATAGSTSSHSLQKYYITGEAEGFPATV

Compound	Potency [1]	outcome [2]	Potency [3]	outcome [4]	Potency [5]	Potency [6]	Potency [7]	Potency [8]	outcome [9]
CN1CCN(c2c(F)cc3c(=O)c(C(=O)O)cn(CCF)c3c2F)CC1	inactive	inactive	inactive	inactive	inactive	inactive	inactive	inactive	
COc1ccccc1OCC(O)COC(N)=O (centres undefined)	inactive	inactive	inactive	inactive	inactive	inactive		inactive	inactive
CCN(CCCc1ccccc1)CCCc1ccccc1	inactive	inactive	inactive	inactive	inactive	inactive		inactive	
FC(F)(F)C(F)(F)C(F)(F)C(F)(F)C(F)(F)C(F)(F)C(F)(F)C(F)(F)Br	inactive	inactive	inactive	inactive	inactive	inactive		inactive	inactive
CC(=O)OC1C2(C)CCC(C2)C1(C)C (centres undefined)	inactive	inactive	inactive		inactive	inactive	inactive	inactive	inactive
CCC(=O)Nc1ccc(O)cc1	inactive	inactive	inactive	inactive	inactive	inactive		inactive	inactive
Cc1cc(NS(=O)(=O)c2ccc(N)cc2)nc(C)n1	inactive	inactive	inactive	inactive	inactive	inactive	inactive	inactive	
CC(C)OC(C)C	inactive	inactive	inactive		inactive	inactive	inactive	inactive	inactive
CCCCCCCCCC/C=C/C#N	inactive	inactive	inactive		inactive	inactive	inactive	inactive	inactive
CCOC(=O)NCCC[Si](OCC)(OCC)OCC	inactive	inactive	inactive		inactive	inactive	inactive	inactive	inactive
CCCc1c2oc(C(=O)O)cc(=O)c2cc2c(=O)cc(C(=O)O)n(CC)c12	inactive	inactive	inactive		inactive	inactive	inactive	inactive	inactive
FC(F)(F)C(Cl)(Cl)Cl	inactive	inactive	inactive		inactive	inactive	inactive	inactive	inactive
O=C(C(Cl)Cl)N1CCOC12CCCCC2	inactive	inactive	inactive		inactive	inactive	inactive	inactive	inactive
CC(C)CC(=O)OCc1ccccc1	inactive	inactive	inactive		inactive	inactive	inactive	inactive	inactive
CCCCNc1ccc(C(=O)OCCN(CC)CC)cc1	inactive	inactive	inactive		inactive	inactive	inactive	inactive	inactive
O=C(O)c1cccc(Cl)c1Cl	inactive	inactive	inactive		inactive	inactive	inactive	inactive	inactive
OCc1c2ccccc2cc2ccccc12	inactive	inactive	inactive		inactive	inactive	inactive	inactive	inactive
CCCCCCCCCCCCOCCOS(=O)(=O)O	inactive	inactive	inactive		inactive	inactive	inactive	inactive	inactive
C=C(C)C(=O)OCCOP(=O)(O)O	inactive	inactive	inactive		inactive	inactive	inactive	inactive	
CCOc1ccc2nc(N)sc2c1	inactive	inactive	inactive		24.1 µM (active)	inactive		inactive	inactive
CO[Si](C)(C)OC	inactive	inactive	inactive		inactive	inactive	inactive	inactive	inactive
Oc1ccccc1F	inactive	inactive	inactive		inactive	inactive	inactive	inactive	inactive
Cc1nc(N)nc(N)c1-c1ccc(Cl)c(Cl)c1	inactive	inactive	13.3 µM (active)		inactive	inactive	inactive	inactive	
CCCCNC(=S)NCCCC	inactive	inactive	inactive		inactive		inactive		inactive
FC(F)(F)c1ccccc1	inactive	inactive	inactive		inactive	inactive	inactive	inactive	inactive

From PubChem BioAssay (Tox21)
